Experiments:
Assay in all cases: DAPPL (digital affinity profiling via proximity ligation, sequencing); 10 mM Tris-HCl pH 7.5, 50 mM NaCl, 1 mM DTT, 4% glycerol, room temperature, 30 min; GST-TFs on glutathione beads, 16-mer random dsDNA library, 0.1% formaldehyde crosslink after washing; high values mean tight binding
Conditions in all cases: protein: recombinant; tags: N-terminal GST; dsDNA, one strand shown
ELK1 = molecular target: T1, ELK1 (Homo sapiens, UniProt P19419 1-428)
T1 sequence: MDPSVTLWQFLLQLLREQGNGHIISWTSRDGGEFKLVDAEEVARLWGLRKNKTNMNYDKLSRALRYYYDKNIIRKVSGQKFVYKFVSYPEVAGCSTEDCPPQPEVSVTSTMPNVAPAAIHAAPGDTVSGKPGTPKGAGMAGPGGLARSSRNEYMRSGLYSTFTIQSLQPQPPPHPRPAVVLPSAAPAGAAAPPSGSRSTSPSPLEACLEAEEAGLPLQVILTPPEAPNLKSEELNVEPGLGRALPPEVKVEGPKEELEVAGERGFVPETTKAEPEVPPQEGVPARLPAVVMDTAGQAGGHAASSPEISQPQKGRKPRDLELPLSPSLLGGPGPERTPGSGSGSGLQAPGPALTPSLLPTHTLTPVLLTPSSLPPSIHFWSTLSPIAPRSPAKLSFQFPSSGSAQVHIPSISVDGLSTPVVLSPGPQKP
Procedure, shortened: (§1)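 Human transcription factors were made in yeast as GST fusions, captured on glutathione beads and barcoded with DNA. With a tag-only sample included, the pool was incubated with 200 nmole of a random double-stranded 16-mer DNA library in Tris/NaCl/DTT/glycerol buffer at room temperature for 30 min, then crosslinked with 0.1% formaldehyde after washing, ligated by proximity, amplified and sequenced. For binding signal, each hexamer's read frequency for a factor is divided by its frequency for the tag-only sample.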

ELF1 = ELF1 (Homo sapiens, UniProt P32519 1-619)
Procedure, shortened: as §1

SPIB = SPIB (Homo sapiens, UniProt Q01892 1-262)
Procedure, shortened: as §1

ETV5 = ETV5 (Homo sapiens, UniProt P41161 1-510)
Procedure, shortened: as §1

ELK4 = molecular target: T2, ELK4 (Homo sapiens, UniProt P28324-2 1-405)
T2 sequence: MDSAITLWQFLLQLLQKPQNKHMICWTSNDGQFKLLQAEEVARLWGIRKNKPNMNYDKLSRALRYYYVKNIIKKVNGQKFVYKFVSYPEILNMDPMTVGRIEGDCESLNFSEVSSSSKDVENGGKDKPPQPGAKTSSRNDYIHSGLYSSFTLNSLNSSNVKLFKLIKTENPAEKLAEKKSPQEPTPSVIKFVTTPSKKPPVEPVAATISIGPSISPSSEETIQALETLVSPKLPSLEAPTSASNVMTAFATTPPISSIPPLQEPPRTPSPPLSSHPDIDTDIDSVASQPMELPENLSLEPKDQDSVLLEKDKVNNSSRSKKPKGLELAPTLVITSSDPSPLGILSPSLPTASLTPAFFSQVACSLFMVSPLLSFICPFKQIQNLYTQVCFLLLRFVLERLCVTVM
Procedure, shortened: as §1

ETV1 = ETV1 (Homo sapiens, UniProt P50549 1-477)
Procedure, shortened: as §1

ERF = molecular target: T3, ERF (Homo sapiens, UniProt P50548 1-548)
T3 sequence: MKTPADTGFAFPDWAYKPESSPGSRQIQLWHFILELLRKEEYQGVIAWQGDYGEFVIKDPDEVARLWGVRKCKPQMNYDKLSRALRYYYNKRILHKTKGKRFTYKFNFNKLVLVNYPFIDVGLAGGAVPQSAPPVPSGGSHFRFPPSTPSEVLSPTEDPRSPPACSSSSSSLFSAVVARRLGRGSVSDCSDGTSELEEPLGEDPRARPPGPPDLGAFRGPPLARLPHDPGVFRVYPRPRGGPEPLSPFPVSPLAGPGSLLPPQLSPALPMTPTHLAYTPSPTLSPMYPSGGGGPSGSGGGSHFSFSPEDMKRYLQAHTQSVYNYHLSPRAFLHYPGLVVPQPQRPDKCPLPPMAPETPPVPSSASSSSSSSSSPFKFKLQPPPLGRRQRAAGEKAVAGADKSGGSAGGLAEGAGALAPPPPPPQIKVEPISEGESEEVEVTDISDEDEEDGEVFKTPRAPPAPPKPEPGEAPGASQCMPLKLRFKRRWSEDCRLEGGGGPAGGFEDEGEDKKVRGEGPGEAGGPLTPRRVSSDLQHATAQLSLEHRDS
Procedure, shortened: as §1

SPDEF = molecular target: T4, SPDEF (Homo sapiens, UniProt O95238 1-335)
T4 sequence: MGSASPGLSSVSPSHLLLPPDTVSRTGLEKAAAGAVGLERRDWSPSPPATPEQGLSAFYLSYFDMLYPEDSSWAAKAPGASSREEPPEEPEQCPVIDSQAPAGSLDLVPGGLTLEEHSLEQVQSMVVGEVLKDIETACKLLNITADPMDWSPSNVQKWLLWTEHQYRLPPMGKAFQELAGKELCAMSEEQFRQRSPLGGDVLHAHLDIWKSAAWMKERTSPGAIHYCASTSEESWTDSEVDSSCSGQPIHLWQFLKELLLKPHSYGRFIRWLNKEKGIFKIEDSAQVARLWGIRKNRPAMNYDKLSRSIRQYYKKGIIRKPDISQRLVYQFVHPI
Procedure, shortened: as §1

GABPA = molecular target: T5, GABPA (Homo sapiens, UniProt Q06546 1-454)
T5 sequence: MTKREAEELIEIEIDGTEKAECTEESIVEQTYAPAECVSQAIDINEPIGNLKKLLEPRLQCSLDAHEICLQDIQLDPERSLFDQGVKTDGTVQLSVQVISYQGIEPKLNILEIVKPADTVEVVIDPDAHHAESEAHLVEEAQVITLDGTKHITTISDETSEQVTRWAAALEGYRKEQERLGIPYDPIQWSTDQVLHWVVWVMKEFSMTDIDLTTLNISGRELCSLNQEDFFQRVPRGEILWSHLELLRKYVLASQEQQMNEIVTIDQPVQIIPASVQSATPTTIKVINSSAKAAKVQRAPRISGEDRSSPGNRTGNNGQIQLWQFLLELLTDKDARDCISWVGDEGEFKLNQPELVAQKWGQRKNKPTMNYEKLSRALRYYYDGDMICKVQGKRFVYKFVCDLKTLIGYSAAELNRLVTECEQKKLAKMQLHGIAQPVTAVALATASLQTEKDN
Procedure, shortened: as §1

ELK3 = molecular target: T6, ELK3 (Homo sapiens, UniProt P41970 1-407)
T6 sequence: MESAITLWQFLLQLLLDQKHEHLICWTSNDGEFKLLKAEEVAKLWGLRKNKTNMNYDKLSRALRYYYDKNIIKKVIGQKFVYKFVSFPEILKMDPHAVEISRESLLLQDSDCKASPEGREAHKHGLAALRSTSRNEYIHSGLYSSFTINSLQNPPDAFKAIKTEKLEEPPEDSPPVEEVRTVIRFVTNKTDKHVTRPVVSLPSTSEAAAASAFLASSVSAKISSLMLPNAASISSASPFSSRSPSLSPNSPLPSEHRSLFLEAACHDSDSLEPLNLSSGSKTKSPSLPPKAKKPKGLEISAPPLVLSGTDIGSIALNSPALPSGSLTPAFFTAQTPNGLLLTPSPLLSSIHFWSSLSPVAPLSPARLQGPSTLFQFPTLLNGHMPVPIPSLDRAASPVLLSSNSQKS
Procedure, shortened: as §1

SPIC = molecular target: T7, SPIC (Homo sapiens, UniProt Q8N5J4 1-248)
T7 sequence: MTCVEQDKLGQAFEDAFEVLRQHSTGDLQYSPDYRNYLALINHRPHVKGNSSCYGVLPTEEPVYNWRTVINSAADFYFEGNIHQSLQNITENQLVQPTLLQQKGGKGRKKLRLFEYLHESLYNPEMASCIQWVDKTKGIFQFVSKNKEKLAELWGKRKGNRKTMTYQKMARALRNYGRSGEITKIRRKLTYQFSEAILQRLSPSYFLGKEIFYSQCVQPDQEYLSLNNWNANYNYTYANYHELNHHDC
Procedure, shortened: as §1

ETV3L = molecular target: T8, ETV3L (Homo sapiens, UniProt Q6ZN32 1-361)
T8 sequence: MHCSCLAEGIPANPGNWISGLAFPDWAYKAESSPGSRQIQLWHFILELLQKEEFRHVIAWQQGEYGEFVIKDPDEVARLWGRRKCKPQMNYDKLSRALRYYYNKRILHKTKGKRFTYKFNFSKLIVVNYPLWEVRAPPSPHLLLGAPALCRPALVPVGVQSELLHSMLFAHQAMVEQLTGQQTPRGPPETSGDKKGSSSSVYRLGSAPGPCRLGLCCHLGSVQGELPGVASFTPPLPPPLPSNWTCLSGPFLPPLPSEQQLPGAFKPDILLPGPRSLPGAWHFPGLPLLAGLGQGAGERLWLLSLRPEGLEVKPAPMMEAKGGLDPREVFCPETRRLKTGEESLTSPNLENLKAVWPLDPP
Procedure, shortened: as §1

ETV3 = molecular target: T9, ETV3 (Homo sapiens, UniProt P41162-2 1-143)
T9 sequence: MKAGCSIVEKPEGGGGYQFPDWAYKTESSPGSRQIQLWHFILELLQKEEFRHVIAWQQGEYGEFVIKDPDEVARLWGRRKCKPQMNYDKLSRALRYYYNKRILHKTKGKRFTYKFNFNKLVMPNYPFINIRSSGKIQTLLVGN
Procedure, shortened: as §1

ELF4 = ELF4 (Homo sapiens, UniProt Q99607 1-663)
Procedure, shortened: as §1

ETV7 = molecular target: T10, ETV7 (Homo sapiens, UniProt Q9Y603 1-341)
T10 sequence: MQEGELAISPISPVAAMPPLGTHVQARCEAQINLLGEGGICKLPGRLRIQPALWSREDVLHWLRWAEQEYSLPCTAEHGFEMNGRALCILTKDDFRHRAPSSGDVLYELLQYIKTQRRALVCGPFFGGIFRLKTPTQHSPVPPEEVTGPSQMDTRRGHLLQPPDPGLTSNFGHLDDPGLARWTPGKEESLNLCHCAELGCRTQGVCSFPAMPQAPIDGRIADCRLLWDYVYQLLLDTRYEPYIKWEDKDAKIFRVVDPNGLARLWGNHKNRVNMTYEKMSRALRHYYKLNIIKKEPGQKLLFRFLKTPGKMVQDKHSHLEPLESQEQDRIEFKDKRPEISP
Procedure, shortened: as §1

Sequence of ELF1 (P32519 whole entry): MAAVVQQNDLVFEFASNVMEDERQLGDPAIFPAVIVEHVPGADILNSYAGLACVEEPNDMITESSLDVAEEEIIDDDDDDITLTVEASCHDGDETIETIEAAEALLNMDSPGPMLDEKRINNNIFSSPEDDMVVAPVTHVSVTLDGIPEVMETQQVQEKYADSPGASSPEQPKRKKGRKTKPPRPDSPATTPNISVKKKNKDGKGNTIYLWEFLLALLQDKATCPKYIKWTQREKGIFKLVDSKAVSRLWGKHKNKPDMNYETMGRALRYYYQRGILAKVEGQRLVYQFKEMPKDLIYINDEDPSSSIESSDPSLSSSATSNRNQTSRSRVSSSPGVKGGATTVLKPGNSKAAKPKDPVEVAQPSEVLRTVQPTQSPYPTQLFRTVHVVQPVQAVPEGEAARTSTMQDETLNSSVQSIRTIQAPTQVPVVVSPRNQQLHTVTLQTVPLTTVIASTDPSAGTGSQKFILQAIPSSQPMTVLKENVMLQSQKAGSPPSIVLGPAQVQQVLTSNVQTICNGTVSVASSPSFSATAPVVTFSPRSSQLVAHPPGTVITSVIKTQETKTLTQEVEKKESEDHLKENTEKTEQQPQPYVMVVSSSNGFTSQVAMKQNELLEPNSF
Sequence of SPIB (Q01892 whole entry): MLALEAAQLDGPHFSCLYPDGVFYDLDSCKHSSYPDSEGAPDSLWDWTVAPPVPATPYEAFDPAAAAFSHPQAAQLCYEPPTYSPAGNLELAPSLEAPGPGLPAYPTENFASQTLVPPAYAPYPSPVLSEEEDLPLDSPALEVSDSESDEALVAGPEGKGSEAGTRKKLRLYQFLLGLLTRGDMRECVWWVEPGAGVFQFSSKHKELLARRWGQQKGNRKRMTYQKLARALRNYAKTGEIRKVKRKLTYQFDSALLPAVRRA
Sequence of ETV5 (P41161 whole entry): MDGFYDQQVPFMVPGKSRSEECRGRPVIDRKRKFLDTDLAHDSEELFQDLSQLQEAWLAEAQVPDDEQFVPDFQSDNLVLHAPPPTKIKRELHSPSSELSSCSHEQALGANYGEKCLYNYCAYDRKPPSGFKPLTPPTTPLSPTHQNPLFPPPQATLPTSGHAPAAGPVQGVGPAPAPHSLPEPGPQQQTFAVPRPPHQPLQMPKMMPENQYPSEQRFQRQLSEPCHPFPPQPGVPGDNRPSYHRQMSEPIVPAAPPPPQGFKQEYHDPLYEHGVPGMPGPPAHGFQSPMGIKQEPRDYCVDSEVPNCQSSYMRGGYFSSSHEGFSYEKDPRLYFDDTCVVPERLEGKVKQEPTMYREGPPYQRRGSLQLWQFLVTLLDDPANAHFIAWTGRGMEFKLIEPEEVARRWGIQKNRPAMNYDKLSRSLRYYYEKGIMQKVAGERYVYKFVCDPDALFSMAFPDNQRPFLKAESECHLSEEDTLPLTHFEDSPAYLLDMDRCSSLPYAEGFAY
Sequence of ELF4 (Q99607 whole entry): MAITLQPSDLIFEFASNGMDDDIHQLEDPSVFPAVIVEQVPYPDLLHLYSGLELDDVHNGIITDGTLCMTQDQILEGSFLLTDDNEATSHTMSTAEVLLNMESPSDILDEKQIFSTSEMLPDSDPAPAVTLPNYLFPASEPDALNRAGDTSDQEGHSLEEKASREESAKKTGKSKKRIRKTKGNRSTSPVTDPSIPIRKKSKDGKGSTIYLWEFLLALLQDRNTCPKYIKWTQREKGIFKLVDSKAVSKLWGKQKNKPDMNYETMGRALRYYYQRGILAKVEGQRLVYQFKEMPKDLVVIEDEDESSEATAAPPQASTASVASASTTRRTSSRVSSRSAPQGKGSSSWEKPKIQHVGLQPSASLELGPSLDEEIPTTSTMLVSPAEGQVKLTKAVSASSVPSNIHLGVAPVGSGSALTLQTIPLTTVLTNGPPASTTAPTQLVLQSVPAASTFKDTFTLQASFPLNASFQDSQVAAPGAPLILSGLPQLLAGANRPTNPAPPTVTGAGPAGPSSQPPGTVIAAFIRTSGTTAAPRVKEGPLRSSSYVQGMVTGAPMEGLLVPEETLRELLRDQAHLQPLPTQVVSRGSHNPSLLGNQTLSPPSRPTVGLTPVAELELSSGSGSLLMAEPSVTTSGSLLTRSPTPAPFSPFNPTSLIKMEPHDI
Sequence of ETV1 (P50549 whole entry): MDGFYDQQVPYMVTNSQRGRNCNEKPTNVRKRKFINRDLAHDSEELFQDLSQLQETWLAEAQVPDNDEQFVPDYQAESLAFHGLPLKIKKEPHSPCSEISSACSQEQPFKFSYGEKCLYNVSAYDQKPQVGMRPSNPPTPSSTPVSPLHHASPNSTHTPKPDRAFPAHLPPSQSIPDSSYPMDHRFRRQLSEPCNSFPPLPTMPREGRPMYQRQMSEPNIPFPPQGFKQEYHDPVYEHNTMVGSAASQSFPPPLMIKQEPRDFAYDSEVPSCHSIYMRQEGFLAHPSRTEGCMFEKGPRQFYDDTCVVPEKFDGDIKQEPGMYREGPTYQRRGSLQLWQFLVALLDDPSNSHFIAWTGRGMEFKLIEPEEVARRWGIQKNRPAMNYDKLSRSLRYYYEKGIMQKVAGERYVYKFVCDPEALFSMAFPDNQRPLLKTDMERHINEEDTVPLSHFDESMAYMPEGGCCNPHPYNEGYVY

## GTACCA
ELK1
  binding signal: 1.04 fold enrichment (6-mer frequency, TF over GST control)
ELF1
  binding signal: 1.01 fold enrichment (6-mer frequency, TF over GST control)
SPIB
  binding signal: 1.02 fold enrichment (6-mer frequency, TF over GST control)
ETV5
  binding signal: 1.07 fold enrichment (6-mer frequency, TF over GST control)
ELK4
  binding signal: 1.09 fold enrichment (6-mer frequency, TF over GST control)
ETV1
  binding signal: 1 fold enrichment (6-mer frequency, TF over GST control)
ERF
  binding signal: 1.04 fold enrichment (6-mer frequency, TF over GST control)
SPDEF
  binding signal: 1 fold enrichment (6-mer frequency, TF over GST control)

## TGGTCG
GABPA
  binding signal: 1.08 fold enrichment (6-mer frequency, TF over GST control)
ELF1
  binding signal: 1.02 fold enrichment (6-mer frequency, TF over GST control)
SPIB
  binding signal: 1 fold enrichment (6-mer frequency, TF over GST control)
ELK3
  binding signal: 1.11 fold enrichment (6-mer frequency, TF over GST control)
ETV5
  binding signal: 1.06 fold enrichment (6-mer frequency, TF over GST control)
SPIC
  binding signal: 1.13 fold enrichment (6-mer frequency, TF over GST control)
ETV3L
  binding signal: 1 fold enrichment (6-mer frequency, TF over GST control)
ETV3
  binding signal: 1 fold enrichment (6-mer frequency, TF over GST control)

## TGAAGA
ELK3
  binding signal: 1.03 fold enrichment (6-mer frequency, TF over GST control)
SPIC
  binding signal: 1.01 fold enrichment (6-mer frequency, TF over GST control)
ELF4
  binding signal: 1.01 fold enrichment (6-mer frequency, TF over GST control)
ELK4
  binding signal: 1.02 fold enrichment (6-mer frequency, TF over GST control)
ERF
  binding signal: 1.09 fold enrichment (6-mer frequency, TF over GST control)
ETV7
  binding signal: 1.04 fold enrichment (6-mer frequency, TF over GST control)

From paper PMC7862700, “An all-to-all approach to the identification of sequence-specific readers for epigenetic DNA modifications on cytosine”
